KCNQ2 inh – blocks the rat KCNQ2 potassium channel; O88943; CHO-K1 KCNQ2, FluxOR thallium flux, 20 min; hits give low values; B-score at 10 µM; actives 1.1% (n = 310,000);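 active means fluorescence ratio B-score at most minus 3 library SDs, with starting brightness B-score within 2 library SDs, cut at about -5.5 in these data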
Target sequence (O88943 whole entry, looked up): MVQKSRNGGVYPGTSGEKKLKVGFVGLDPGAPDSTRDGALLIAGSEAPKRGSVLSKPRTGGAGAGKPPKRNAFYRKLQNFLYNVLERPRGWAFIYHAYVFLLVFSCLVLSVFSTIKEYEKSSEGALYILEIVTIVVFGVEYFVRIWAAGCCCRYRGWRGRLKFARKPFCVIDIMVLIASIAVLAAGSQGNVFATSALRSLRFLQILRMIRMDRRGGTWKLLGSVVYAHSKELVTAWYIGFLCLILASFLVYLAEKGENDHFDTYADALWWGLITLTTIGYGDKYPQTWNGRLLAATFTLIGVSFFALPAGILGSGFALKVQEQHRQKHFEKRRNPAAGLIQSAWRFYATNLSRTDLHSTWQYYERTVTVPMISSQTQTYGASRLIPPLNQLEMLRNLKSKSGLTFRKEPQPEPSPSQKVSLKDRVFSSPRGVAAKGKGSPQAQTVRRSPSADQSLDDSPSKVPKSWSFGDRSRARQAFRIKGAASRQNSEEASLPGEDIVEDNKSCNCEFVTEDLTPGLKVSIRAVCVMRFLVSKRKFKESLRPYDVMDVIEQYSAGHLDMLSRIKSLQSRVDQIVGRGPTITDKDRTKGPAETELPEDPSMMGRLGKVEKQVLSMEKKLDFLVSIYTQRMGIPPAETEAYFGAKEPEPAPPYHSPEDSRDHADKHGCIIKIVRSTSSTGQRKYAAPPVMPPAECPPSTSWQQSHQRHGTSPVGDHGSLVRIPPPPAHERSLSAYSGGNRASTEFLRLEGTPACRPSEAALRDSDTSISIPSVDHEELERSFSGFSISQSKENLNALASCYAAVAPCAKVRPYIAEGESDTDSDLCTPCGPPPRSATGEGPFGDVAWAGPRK
KCNQ2 enhance – KCNQ2 (rat) channel potentiation; B-score at 10 µM; CHO-K1 KCNQ2, FluxOR thallium flux fluorescence; hits give high values; O88943; AID 2239; actives 0.54% (n = 310,000);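 active means fluorescence ratio B-score at least 3 SD of library B-scores, with initial fluorescence B-score within 3 of them, cut at about 5.3 in these data; same plate scores as AID 2156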;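 further: B-score of peak minus minimum over baseline fluorescence ratio after K+ and Tl+ stimulus; positive B-score means potentiation of KCNQ2 with more thallium influx and brighter signal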
Kir21 conf inh – confirmation of mouse Kir2.1 potassium channel inhibitors. AID 2032. actives 41% (n = 2,300). Tl flux remaining, % of negative control (hits give low values), % at 10 µM. Kir2.1-expressing cells, FluxOR thallium flux fluorescence; hits give low values. shares compounds with KCNQ2 enhance;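 active means Primary-screen hit whose thallium flux fell at least 3 control SD below untreated wells in both duplicates, with normal baseline fluorescence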
HEK293 ctr – parental HEK293 activity in Kir2.1 inhibitor counter-screen; shares compounds with KCNQ2 enhance; parental HEK293 cells, FluxOR thallium flux fluorescence; 0% = unstimulated blank wells; FluxOR signal as % of negative control (100 = no effect), % at 10 µM; actives 19% (n = 2,300); AID 2105;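 active means dye signal at least 3 control SD above or below untreated wells in both duplicates, raw fluorescence within 3, either direction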;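 further: percent is based on the flux ratio of peak minus minimum fluorescence over baseline F0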
CHO-K1 Tl ctr – counter-screen for KCNQ2 potentiators: effect in parental CHO-K1 cells. actives 43% (n = 1,200). AID 2282. shares compounds with KCNQ2 enhance. activity increase over 3SD of controls, % at 10 µM. FluxOR thallium flux fluorescence; zero = vehicle mean+3SD, 100% = vehicle-minus-blank window;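 active means signal rise of at least 3 SD above the untreated control mean, in both duplicate wells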;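 further: counter screen of KCNQ2 potentiator hits so any rise reflects channel-independent effects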
KCNQ1 sel pot – selectivity of KCNQ2 potentiators: effect on human KCNQ1; shares compounds with KCNQ2 enhance; CHO KCNQ1 stable, FluxOR thallium flux fluorescence; beyond 3SD, as % of vehicle-control signal; activation over 3SD threshold, % at 10 µM; actives 28% (n = 1,200);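 active means fluorescence ratio rise of at least 3 SD of vehicle wells above their mean, in both replicate wells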
KCNQ2 pot conf – confirmation of rat KCNQ2 potassium channel potentiators. actives 68% (n = 1,200). CHO-KCNQ2 cells, FluxOR thallium flux fluorescence. shares compounds with KCNQ2 enhance. potentiation, less the hit threshold, % at 10 µM. AID 2287;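 active means fluorescence ratio rising 3 SD or more over the vehicle control mean in both replicates, plus primary screen hit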;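 further: peak minus minimum thallium fluorescence divided by baseline after K/Tl stimulus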
Kir2-1 sel – selectivity of KCNQ2 potentiators: effect on mouse Kir2.1 | shares compounds with KCNQ2 enhance | HEK293 Kir2.1, FluxOR thallium flux fluorescence | activity over 3SD threshold, % at 10 µM | actives 2% (n = 1,200) | AID 2345;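 active means fluorescence ratio rise of at least 3 SD above the vehicle-control mean, seen in both replicates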
KCNQ2 W236L MoA – KCNQ2 potentiators acting on retigabine-insensitive rat KCNQ2 W236L mutant | shares compounds with KCNQ2 enhance | CHO KCNQ2-W236L, automated patch clamp current | current increase over 3SD of negative controls (%), hits give high values, % at 25 µM | actives 10% (n = 940) | AID 2558;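 active means current increase at least 3 SD of the untreated controls above them in both duplicate recordings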
Hits are given with their value; i = inactive; nt = no result shown. An excerpt weighted towards active compounds, which were near 1.6% of everything screened.

SMILES	KCNQ2 inh	KCNQ2 enhance	Kir21 conf inh	HEK293 ctr	others
O=C(CCn1c(=O)oc2ccccc21)Nc1cccc(Br)c1	i	nt	nt	nt
CC1CCc2c(sc3[nH]c(=S)n(C)c(=O)c23)C1 (stereo not given)	i	20.1	i	396.0%	CHO-K1 Tl ctr=54.4;KCNQ1 sel pot=i;KCNQ2 pot conf=68.6;Kir2-1 sel=i;KCNQ2 W236L MoA=i
C[C@@H]1CC=C[C@H]2[C@H]1C(=O)N(Cc1ccccc1)[C@H]2c1ccoc1	i	nt	nt	nt
Cc1ccc(CN2CCC(c3nc4ccc(Cl)cc4[nH]3)CC2)cc1	i	nt	26%	i
COc1ccc(-c2csc(NC(=O)c3ccc(C(C)(C)C)cc3)c2C(=O)O)cc1	i	6.5	i	i	CHO-K1 Tl ctr=i;KCNQ1 sel pot=i;KCNQ2 pot conf=i;Kir2-1 sel=i
CN(C)C(=O)c1ccc(NC(=O)CN2C(=O)NC3(CCCc4ccccc43)C2=O)cc1 (stereo not given)	i	nt	nt	nt
CC1=C(C)/C(=N\OS(=O)(=O)c2ccccc2)C=CC1=O	i	6.91	69.0%	i	CHO-K1 Tl ctr=16.8;KCNQ1 sel pot=i;KCNQ2 pot conf=27.8;Kir2-1 sel=i;KCNQ2 W236L MoA=56.6%
Cc1ccc(Nc2nc(NCCO)c3ccccc3n2)cc1C	i	nt	28%	i
COc1cccc(CNC(=O)CCCCCNC(=O)N2CCn3c2nc2ccccc23)c1	i	i	nt	nt
O=C(CN1CCN(S(=O)(=O)c2ccc(Br)cc2)CC1)N/N=C/c1ccccc1C(=O)O	i	nt	nt	nt
CC(=O)NNS(=O)(=O)c1scc(S(=O)(=O)c2ccc(Cl)cc2)c1C	i	i	nt	nt
CC(C)c1ccc(NC(=O)c2sccc2-n2cccc2)cc1	i	nt	nt	nt
CCC(=O)N1c2ccc(S(=O)(=O)NCCc3ccc(OC)c(OC)c3)cc2CC1C (stereo not given)	i	nt	nt	nt
O=C(CCc1c[nH]c2ccccc12)NCCc1ccc(Cl)cc1	i	nt	nt	nt
CC(C)(C)n1cnnc1Sc1ncccc1[N+](=O)[O-]	i	i	nt	nt
CCC[C@@H]1C[C@@]1(CCC)[C@@H](NP(=O)(c1ccccc1)c1ccccc1)c1ccc(C(=O)OC)cc1	i	nt	nt	nt
Cc1ccc(Cl)cc1NC(=O)C1CC1c1ccccc1 (stereo not given)	i	6.2	i	i	CHO-K1 Tl ctr=i;KCNQ1 sel pot=i;KCNQ2 pot conf=i;Kir2-1 sel=i;KCNQ2 W236L MoA=i
CC(=O)N1CCOc2ccc(S(=O)(=O)NCCc3cccc(C)c3)cc21	i	nt	nt	nt
Oc1ccccc1/C=N/NC(=S)NC1CC2C=CC1C2 (stereo not given)	i	i	nt	nt
CSCCC(NC(=O)COc1ccccc1)C(=O)NC1CCC(C)CC1 (stereo not given)	i	nt	nt	nt
CCN(CC(=O)Nc1c(F)cccc1F)C(=O)c1ccc(C)c(S(=O)(=O)N2CCCCC2)c1	i	nt	nt	nt
O=C(NCC(=O)N1CCN(c2ccccc2O)CC1)c1ccccc1	i	i	nt	nt
O=C(/C=C/c1cccnc1)c1ccc(O)cc1	i	nt	nt	nt
O=C(CCN1CCCCO1)N1CCCC(Nc2cccc(F)c2)C1 (stereo not given)	i	nt	nt	nt
COCCCN(C(=S)Nc1cc(Cl)cc(Cl)c1)C(C)c1ccncc1 (stereo not given)	i	i	nt	nt
SMILES	KCNQ2 inh	KCNQ2 enhance	Kir21 conf inh	HEK293 ctr	others
O=C(N/N=C/c1cccc(Oc2ccccc2)c1)c1cccc(O)c1	i	nt	74.0%	i
COc1ccc(C(=O)CCS(=O)(=O)c2ccc(F)cc2)cc1OC	i	6.64	i	i	CHO-K1 Tl ctr=36.3;KCNQ1 sel pot=60.0;KCNQ2 pot conf=24.1;Kir2-1 sel=i;KCNQ2 W236L MoA=6.0%
CCCc1nc(SCC(=O)N2CCC(C)CC2)c2c(=O)n(C)c(=O)n(C)c2n1	i	25	i	i	CHO-K1 Tl ctr=i;KCNQ1 sel pot=i;KCNQ2 pot conf=141;Kir2-1 sel=i;KCNQ2 W236L MoA=i
Cc1cc(O)c(C(C[N+](=O)[O-])c2ccc(Cl)cc2)c(=O)o1 (stereo not given)	i	nt	nt	nt
O=C(Nc1cccc(N2C(=O)C=CC2=O)c1)c1cccs1	i	nt	72.0%	i
CCOC(=O)COc1nc(-c2ccco2)cc(-c2ccco2)c1C#N	i	nt	nt	nt
CCOc1ccc(NS(=O)(=O)c2ccc3c(c2)CCN3C(C)=O)cc1	i	nt	nt	nt
O=C(CSc1nnc(COc2ccccc2Cl)o1)NC(=O)NCc1ccco1	i	i	nt	nt
Cc1ccc2nccc(C(=O)N3CCCC(Nc4ccc(C)c(C)c4)C3)c2c1 (stereo not given)	i	nt	nt	nt
O=c1cc(-c2cccs2)oc2ccc(Cl)cc12	i	i	nt	nt
COc1nc(OC)nc(Oc2ccc(Cl)cc2[N+](=O)[O-])n1	i	nt	nt	nt
COc1cccc(CNc2ccc3[nH]c(=O)[nH]c3c2)c1OCc1ccccc1Cl	i	i	nt	nt
Cc1c(Cl)c([N+](=O)[O-])nn1CC(=O)Nc1ccc2c(c1)OCO2	i	i	nt	nt
COc1ccc(C(=O)Nc2nnc(-c3ccc(F)cc3)s2)c(OC)c1	i	10	i	i	CHO-K1 Tl ctr=i;KCNQ1 sel pot=19;KCNQ2 pot conf=i;Kir2-1 sel=i
CC1CC(C)CN(CCCNC(=O)c2ccc3c(c2)NC(=O)CS3)C1 (stereo not given)	i	nt	nt	nt
COc1ccccc1NC(=O)C(=O)NNC(=O)COc1ccc2ccccc2c1	i	23.2	i	i	CHO-K1 Tl ctr=41.3;KCNQ1 sel pot=i;KCNQ2 pot conf=27.5;Kir2-1 sel=i;KCNQ2 W236L MoA=i
Oc1ccccc1N=Nc1ccccc1O	i	7.9	i	i	CHO-K1 Tl ctr=i;KCNQ1 sel pot=i;KCNQ2 pot conf=i;Kir2-1 sel=i
Cc1nnc(SCC(=O)Nc2ccccc2F)n1-c1ccc(F)cc1	i	i	nt	nt
COc1ccc(C(=O)N2CCN(S(=O)(=O)c3ccc(F)cc3)CC2)cc1OC	i	nt	nt	nt
Cc1onc(-c2c(Cl)cccc2Cl)c1C(=O)NN1CCCCCC1	i	nt	nt	nt
CCOC(=O)c1nnc(-c2ccc(C)cc2)nc1Oc1ccccc1Cl	i	nt	nt	nt
O=C(COc1ccc2ccccc2c1Br)N1CCCCC1	i	13	i	i	CHO-K1 Tl ctr=i;KCNQ1 sel pot=i;KCNQ2 pot conf=30;Kir2-1 sel=i;KCNQ2 W236L MoA=i
CCCSC(=S)c1c(C)[nH]n(-c2ccccc2)c1=O	i	9.8	i	424%	CHO-K1 Tl ctr=22;KCNQ1 sel pot=i;KCNQ2 pot conf=54;Kir2-1 sel=3.8;KCNQ2 W236L MoA=i
C/C(=N\NC(=O)c1nc2ccccn2c1C)c1cc2ccccc2o1	i	i	nt	nt
CC(C)[C@H]1CN=C2N(CCNC(=O)CCC3CCCCC3)[C@H](Cc3ccc(O)cc3)CN21	i	nt	nt	nt
SMILES	KCNQ2 inh	KCNQ2 enhance	Kir21 conf inh	HEK293 ctr	others
Cc1cc(C)c(NC(=O)C2CSCCS2)c(C)c1 (stereo not given)	i	6.46	i	i	CHO-K1 Tl ctr=22.7;KCNQ1 sel pot=15.3;KCNQ2 pot conf=i;Kir2-1 sel=i;KCNQ2 W236L MoA=i
COc1ccccc1CNC(=O)c1sccc1-c1ccccc1	i	nt	74%	i
CCN1C(=O)CSc2ccc(C(=O)NCc3ccc(OC)cc3)cc21	i	i	58%	i
CSc1scc2c1-c1nc(SCC(=O)C(C)(C)C)ncc1CC2	i	6.7	i	i	CHO-K1 Tl ctr=i;KCNQ1 sel pot=61;KCNQ2 pot conf=2.8;Kir2-1 sel=i;KCNQ2 W236L MoA=i
COc1ccc(S(=O)(=O)N(C)C2(C)CCS(=O)(=O)C2)cc1OC (stereo not given)	i	nt	nt	nt
COc1ccc(Cl)cc1NC(=O)CN(C)C(=O)c1cc(-c2ccncc2)nc2ccccc12	i	nt	nt	nt
